High-throughput results (PubChem)
KB-V1 MDR tox – KB-V1 MDR subline cytotoxicity | KB-V1 MDR cells viability, CellTiter-Glo, 72 h | Potency, µM (top dose mostly 46.1 µM), hits mostly cytotoxic | actives 3.4% (n = 400,000) | AID 1347076; further: on the % scale 0 is the no-effect control and ±100 the full control effect; nearly all actives have a fitted effect of over 60% in size
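KB-V1 cells (P-gp-expressing MDR subline of KB-3-1) in phenol-red-free DMEM with 10% FBS were exposed to library compounds over a concentration series for 72 h at 37 degrees C. Viability read by CellTiter-Glo luminescence; concentration-effect curves fitted after normalization.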
KB-3-1 tox – kills parental KB-3-1 adenocarcinoma cells | actives 1.4% (n = 400,000) | KB-3-1 viability, CellTiter-Glo ATP luminescence, 72 h | AID 1347075 | Potency, µM (top dose mostly 46.1 µM), most hits filed as cytotoxic; further: on the % scale 0 is the no-effect control and ±100 the full control effect; nearly all actives have a fitted effect of over 60% in size
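Cytotoxicity measured as CellTiter-Glo luminescence after 72 h at 37 C. Compound titrations were pinned onto drug-naive KB-3-1 parental adenocarcinoma cells grown in DMEM with 10% FBS, and normalized data fitted to concentration-response curves.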
ELG1 DNA repair – blocks ELG1-dependent DNA repair in HEK293T cells; HEK293T ELG1-luciferase reporter, luminescence, 16 h; DNA damage induced by 5-fluorouridine; Potency, µM (top dose mostly 46.1 µM), inactives show at the highest dose activity change, negative = inhibition, actives largely listed as inhibitors; actives 2.3% (n = 330,000); further: on the % scale 0 is the no-effect control and ±100 the full control effect; nearly all actives have a fitted effect of over 55% in size
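Reporter activity after DNA damage by 5-fluorouridine is monitored. Compound-treated cells incubate 16 hr at 37 °C, then ONE-Glo is added for 30 min before luminescence reading.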
SW480 rereplic – DNA re-replication induction in SW480 cells | actives 1.8% (n = 340,000) | AID 624297 | SW480 DNA re-replication, Hoechst DNA content imaging, 48 h | Potency, µM (titrated, usually from 46.1 µM), for inactives: top-dose re-replication activation, most hits filed as activators; further: % of control where 0% means no effect; nearly all actives have a fitted effect of over 55% in size
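250 cells/well; 23 nL cpd via pin tool; 48 hr, 37 C, 5% CO2; Hoechst 40 min; imager read of total nuclear intensity, ex 405/em 500-530 nm.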
MCF10A rerep – induces DNA re-replication in MCF 10a normal breast cells; actives 2.9% (n = 350,000); Potency, µM (series often up to 46.1 µM), for the others: top-dose activity, positive = re-replication, actives largely listed as activators; MCF 10A DNA re-replication, Hoechst nuclear intensity, 48 h; further: % of control where 0% means no effect; nearly all actives have a fitted effect of over 50% in size
Numbers without * were called inactive; i = inactive; ? = inconclusive; . = no result shown; ! = repeats disagree. An excerpt weighted towards active compounds, which were near 8.1% of everything screened. The call rests on the fitted dose curve; in most records, active means well fitted curve in the direction sought with a large enough effect; inconclusive means small, poorly fitted or top-dose-only effect, or another doubt; inactive means no such curve, though single readings can be large; an effect the other way counts as inactive or inconclusive. Potency means the concentration at half of the fitted maximal effect.

SMILES	KB-V1 MDR tox	KB-3-1 tox	ELG1 DNA repair	SW480 rereplic	MCF10A rerep
Cc1cccc(Nc2nnc(SC/C(O)=C(\C#N)c3nc4ccccc4[nH]3)s2)c1	i	?	0.9%	25.3%	16.4µM*
CC(C)c1ccc(NC(=O)c2ccc3oc(=O)c(S(=O)(=O)c4ccc(F)cc4)cc3c2)cc1	i	i	.	.	.
CCOC(=O)N1CCC(NC(=O)c2cc3cc4cc(OC)ccc4nc3o2)CC1	i	i	23.1µM*	-5.1%	14.4%
COc1ccc(CCC(=O)Nc2ncc(C)s2)cc1OC	i	?	7.8%	?	12.2%
O=C(c1ccc2c(=O)n(Cc3ccco3)c(=S)[nH]c2c1)N1CCN(Cc2ccccc2)CC1	20.6µM*	?	-15.0%	0.7%	?
COc1ccc(NC(=O)C(NC(=O)Cc2cccs2)c2ccc(C)cc2)cc1 (stereo not given)	i	i	?	-2.4%	?
O=C1CC(C(=O)Nc2ccc(Cl)cc2[N+](=O)[O-])C2(CCCCC2)O1 (stereo not given)	14.6µM*	i	3.5%	-23.0%	9.1%
O=C(Cc1ccc(F)cc1)Nc1cccc2cccnc12	16.4µM*	i	29.9%	2.8%	12.7%
CCOC(=O)C1=CN(Cc2ccco2)S(=O)(=O)NC1CC (stereo not given)	i	i	-3.5%	-6.9%	4.3%
N#Cc1c(NC(=O)CSc2ncn[nH]2)sc2c1CCCC2	?	?	-27.6%	-4.7%	?
CCCCC[C@@H](C)N1C[C@H](COCc2ccccc2)Oc2cc(N3CCC[C@@H]3COC)ccc2S1(=O)=O	i	i	.	.	.
CC(C)C[C@@H]1CN(CCCC[C@H]2CNC(=O)C(=O)N2CCC2CCCCC2)C(=O)C(=O)N1CC1CCCCC1	i	i	.	.	.
O=C(NC1CCCCC1)c1c(O)nc2sccn2c1=O	?	?	?	-553.9%	8.1%
O=C(/C=C/c1ccccc1)NC(=S)Nc1ccc2c3c(cccc13)CC2	i	4.11µM*	15.2%	-2.2%	?
Cc1ccccc1NC(=O)Cc1nc(COC(=O)Cc2c(F)cccc2Cl)cs1	i	i	?	-2.4%	15.1%
COc1ccc2cc3c(N)nn(C(=O)C4CCC(C(C)(C)C)CC4)c3nc2c1 (stereo not given)	?	?	1.84µM*	6.8%	?
Cc1ccc([N+](=O)[O-])c2cccnc12	i	i	14.2%	-13.9%	0.5%
COc1ccc(N2CCc3c(C)nc4c(OC)cc(OC)cc4c32)cc1	?	i	?	14.2%	?
CCN(c1ccccc1)S(=O)(=O)c1ccc(Cl)c(NC(=O)CSc2ncn[nH]2)c1	23.1µM*	i	-17.9%	1.6%	15.8%
Cc1ccccc1OCCC(=O)OCC(=O)NNC(=O)c1cccs1	i	i	12.3%	13.0%	5.4%
Cc1ccc(C(=O)NCc2ccc(F)cc2)cc1NC(=O)c1nsc2ccccc12	i	i	.	.	.
CCOc1ccc(CCNC(=O)c2cc3c(-c4cccc(OC)c4)nn(C)c3s2)cc1OCC	23.1µM*	?	.	.	.
CCCCCCCOc1ccc(CC(=O)NO)cc1	i	i	.	.	.
Cc1cc(NC(=O)CSc2nnc(-c3ccccc3F)n2N)no1	i	i	2.5%	-3.8%	0.2%
COC(CN1CCc2c(C)nc3c(C#N)cnn3c21)OC	i	i	3.2%	6.2%	10.8%
SMILES	KB-V1 MDR tox	KB-3-1 tox	ELG1 DNA repair	SW480 rereplic	MCF10A rerep
Cc1ccccc1OC(C)C(=O)NCCNC(=O)C(C)Oc1ccccc1C (stereo not given)	i	i	.	.	.
Cc1ccc(S(=O)(=O)Nc2ccc(-c3ccc4nncn4n3)cc2)cc1	i	i	?	-5.3%	-0.2%
COC(=O)[C@@]1(Sc2ccc(C)cc2)CC(=O)N(c2ccccc2)[C@@H]1c1ccccc1	16.4µM*	?	.	.	.
Cc1c(C(=O)N2CCCCC2C)sc2ncnc(N3CCc4ccccc4C3)c12 (stereo not given)	?	i	20.6µM*	-2.3%	?
Cc1cccc(OCC(=O)N/N=C\c2cn(C)c3ccccc23)c1	i	i	5.8µM*	2.1%	10.2%
Cc1nnc(SCCCN2C(=O)c3ccccc3C2=O)o1	i	i	6.2%	-2.3%	-1.0%
Cc1ccc(C(=O)NNC(=O)CCC(=O)NCc2ccccc2)cc1Br	?	i	10.1%	-1.7%	2.5%
Cc1ccc(C(=O)/C=C/c2ccc3ncccc3c2)cc1	i	i	?	?	18.4µM*
COc1ccc2cc3c(N)nn(C(=O)c4cccc([N+](=O)[O-])c4)c3nc2c1	i	?	2.31µM*	-1.0%	-0.4%
O=C1/C(=C\c2ccco2)CCC/C1=C\c1ccco1	i	i	?	?	20.6µM*
CCCCn1c(=O)[nH]c(=O)c2c1nc(-c1ccc(OCCC)c(OCC)c1)n2CCOC	i	i	6.51µM*	6.4%	23.1µM*
COc1cccc(NC(=O)Cn2c(=O)n(-c3ccc(CC(=O)NCC4CCCO4)cc3)c(=O)c3ccccc32)c1 (stereo not given)	?	i	.	.	.
Oc1c(C(Nc2ccccn2)c2ccccc2)ccc2cccnc12 (stereo not given)	i	i	.	.	.
CN(C(=O)CSc1nnc(-c2ccc(Cl)cc2)n1CC1CCCO1)C1CCS(=O)(=O)C1 (stereo not given)	i	i	0.9%	-6.5%	1.0%
Cc1cc(C)cc(NC(=S)/C(=C(\[O-])c2ccc(Cl)cc2Cl)[n+]2ccccc2)c1	i	i	-13.6%	0.0%	?
Cc1ccc2[nH]c3c(=O)n(CC(=O)Nc4ccc(Br)cc4C)ncc3c2c1	i	i	.	.	.
COc1ccccc1N1CCN(c2ncnc3sc(C(=O)NCC4CCCO4)c(C)c23)CC1 (stereo not given)	i	i	9.2µM*	2.3%	4.8%
Cc1cccc(NC(=S)NNC(=O)c2csc3c2CCC(C)C3)c1 (stereo not given)	23.1µM*	i	?	6.8%	?
COc1cc(NS(=O)(=O)c2ccc(Br)cc2)c(OC)cc1NC(=O)c1ccco1	8.2µM*	i	?	5.7%	-0.7%
Cc1cccc(-n2c(=O)c3c4c(sc3n3cnnc23)CCCC4)c1	?	i	.	.	.
COc1ccc(C2Nc3cc(OC)ccc3-n3cccc32)cc1 (stereo not given)	?	i	-17.6%	20.6µM*	16.4µM*
CCn1c(NCc2cc(Br)ccc2NS(=O)(=O)c2ccc(C)cc2)nc2ccccc21	18.4µM*	?	-10.3%	4.0%	-3.8%
